Data from PubChem BioAssay (Tox21).
Inconclusive results are not listed. Active and inactive are the calls of the source. Calls follow the shape of the dose curve; as a rule, active = well fitted curve in the direction sought with a large enough effect in the repeat runs; inconclusive = weak or mixed curves; inactive = no such curve, though single readings can be large; an effect the other way counts as inactive or inconclusive.

Key:
[1] = A CellTox Green Cytotoxicity Assay to monitor cytotoxicity in HepG2 cells - 0 hour (AID 1224882); also: nearly all actives have a fitted effect of over 35% in size
How it was run: (§1)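 Cytotoxicity was tracked as dead-cell DNA fluorescence in HepG2 cells treated with test compounds at 37 C; each time-point value comes from one kinetic series spanning 0, 8, 16, 24, 32 and 40 h.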

[2] = A CellTox Green Cytotoxicity Assay to monitor cytotoxicity in HepG2 cells - 32 hour (AID 1224883); also: nearly all actives have a fitted effect of over 50% in size; also: potency is read from the fitted curve at half-maximal effect
How it was run: as §1

[3] = A CellTox Green Cytotoxicity Assay to monitor cytotoxicity in HEK293 cells - 8 hour (AID 1224884); also: nearly all actives have a fitted effect of over 35% in size; also: potency is read from the fitted curve at half-maximal effect
How it was run: (§2)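 Real-time, in one plate: 600 HEK293 cells/well with dead-cell DNA dye, pinned compound after 5 h, 37 C incubation over 40 h; viable cells give no appreciable fluorescence.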

[4] = qHTS RealTime-Glo MT Cell Viability Assay in HEK293 cells - 24 hour (AID 1224886); also: nearly all actives have a fitted effect of over 50% in size; also: potency is read from the fitted curve at half-maximal effect; as to activity change, negative = cytotoxicity: top concentration of the series differs between compounds
How it was run: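 Viability tracked continuously by luminescence as live cells reduce a prosubstrate for NanoLuc; HEK293 cells preincubated 5 h, compound-treated at 37 C, and read at 0, 8, 16, 24, 32 and 40 h.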

[5] = qHTS RealTime-Glo MT Cell Viability Assay in HepG2 cells - 0 hour (AID 1224889); also: nearly all actives have a fitted effect of over 50% in size; also: potency is read from the fitted curve at half-maximal effect
How it was run: (§3)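 Viability was tracked continuously by NanoLuc luminescence from prosubstrate reduced by living HepG2 cells, at successive time points over 40 h of compound exposure. Cells with reagent were preincubated 5 h at 37 °C before compound addition.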

[6] = qHTS assay to identify small molecule antagonists of the estrogen receptor alpha (ER-alpha) signaling pathway using the BG1 cell line in the presence of 0.1 nM 17-beta-estradiol - cell viability counter screen (AID 1259241); also: nearly all actives have a fitted effect of over 40% in size; also: potency is read from the fitted curve at half-maximal effect
How it was run: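 CellTiter-Fluor read (30 min, 37C) on ER-alpha/ERE-luc VM7Luc4E2 cells; 22 hr compound treatment; agonist 0.1 nM E2 final; same-well multiplex.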

[7] = qHTS RealTime-Glo MT Cell Viability Assay in HEK293 cells - 8 hour (AID 1224887); also: nearly all actives have a fitted effect of over 50% in size; also: potency is read from the fitted curve at half-maximal effect; as to activity change, negative = cytotoxicity: top concentration of the series differs between compounds
How it was run: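 Kinetic, non-lysing viability readout. Seed HEK293 (600/well) with reagent, incubate 5 h at 37 C/5% CO2, pin 23 nL compound in DMSO, incubate at 37 C, read luminescence at 0, 8, 16, 24, 32, 40 h.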

[8] = A CellTox Green Cytotoxicity Assay to monitor cytotoxicity in HEK293 cells - 16 hour (AID 1224888); also: nearly all actives have a fitted effect of over 35% in size
How it was run: as §2

[9] = A CellTox Green Cytotoxicity Assay to monitor cytotoxicity in HepG2 cells - 8 hour (AID 1224890); also: nearly all actives have a fitted effect of over 45% in size
How it was run: as §1

[10] = qHTS RealTime-Glo MT Cell Viability Assay in HepG2 cells - 16 hour (AID 1224885); also: nearly all actives have a fitted effect of over 50% in size; also: potency is read from the fitted curve at half-maximal effect
How it was run: as §3
% is scaled to controls: 0 for no effect and ±100 for the full control effect.

COc1ccc(C(=O)c2ccc(OC)cc2O)c(O)c1
active: Potency [4] 24.7 µM
inactive: Potency [1] | Potency [2] | Potency [3] | Potency [5] | Potency [6]

O=C(NCCO[N+](=O)[O-])c1cccnc1
inactive: Potency [1] | Potency [2] | Potency [3] | Potency [4] | Potency [7] | Potency [8] | Potency [5] | Potency [9] | Potency [6]

COc1ccc(C(=O)Nc2nc3ccccc3c(NCc3ccccc3)c2C#N)cc1
inactive: Potency [1] | Potency [2] | Potency [3] | Potency [4] | Potency [7] | Potency [8] | Potency [5] | Potency [9] | Potency [6]

CCCOC(C(=O)OC1CCN(C)CC1)(c1ccccc1)c1ccccc1
active: Potency [2] 21.3 µM
inactive: Potency [1] | Potency [3] | Potency [7] | Potency [9] | Potency [6]

COc1cc(C(=O)OCCCN2CCCN(CCCOC(=O)c3cc(OC)c(OC)c(OC)c3)CC2)cc(OC)c1OC
inactive: Potency [1] | Potency [3] | Potency [5] | Potency [9]
active: Potency [2] 21.3 µM | Potency [4] 8.49 µM | Potency [7] 9.52 µM

CC(C)(CO)[N+](=O)[O-]
inactive: Potency [1] | Potency [2] | Potency [3] | Potency [4] | Potency [7] | Potency [8] | Potency [5] | Potency [9] | Potency [6]

C[C@H](CCC(=O)O)[C@H]1CC[C@H]2[C@@H]3CC[C@@H]4C[C@H](O)CC[C@]4(C)[C@H]3C[C@H](O)[C@]12C
inactive: Potency [1] | Potency [2] | Potency [10] | Potency [4] | Potency [5] | Potency [6]

CCC(C)c1cc(C(C)(C)C)c(O)c(C(C)(C)C)c1 (stereo unspecified)
inactive: Potency [1] | Potency [2] | Potency [10] | Potency [4] | Potency [7] | Potency [5] | Potency [6]

Nc1cccc([N+](=O)[O-])c1
inactive: Potency [1] | Potency [3] | Potency [10] | Potency [4] | Potency [7] | Potency [8] | Potency [5] | Potency [6]

C=CCOC(=O)CCC1CCCCC1
inactive: Potency [1] | Potency [2] | Potency [10] | Potency [4] | Potency [7] | Potency [8] | Potency [5] | Potency [9]

CCc1cc(C2=C(C(=O)O)N(c3ccccc3C(F)(F)F)S(=O)(=O)c3ccccc32)cc2c1OCO2
active: Potency [5] 24.3 µM
inactive: Potency [1] | Potency [3] | Potency [10] | Potency [4] | Potency [7] | Potency [8] | Potency [9] | Potency [6]

CN(C)c1ccc(/C=C/c2ccc([N+](=O)[O-])cc2)cc1
inactive: cytotoxicity [1] 4.44% [at 6.97 µM] | cytotoxicity increase [2] 16% [at 6.97 µM] | activity change, negative = cytotoxic [10] -7.1% [at 6.97 µM] | activity change, negative = cytotoxicity [4] -4.06% [at 6.97 µM] | activity change, negative = cytotoxicity [7] -2.66% [at 6.97 µM] | activity change, negative = cytotoxicity [5] -8.4% [at 6.97 µM]

CC(C)OC(=O)C(C)N(C(=O)c1ccccc1)c1ccc(F)c(Cl)c1 (stereo unspecified)
inactive: Potency [1] | Potency [3] | Potency [10] | Potency [4] | Potency [7] | Potency [5] | Potency [9] | Potency [6]

O=[N+]([O-])c1cccc(S(=O)(=O)O)c1
active: Potency [4] 22.2 µM
inactive: Potency [1] | Potency [3] | Potency [10] | Potency [8] | Potency [5] | Potency [9] | Potency [6]

Brc1c2ccccc2cc2ccccc12
inactive: Potency [1] | Potency [2] | Potency [3] | Potency [8] | Potency [5] | Potency [6]

COc1ccc(-c2nc3ccc(C4=NNC(=O)CC4C)cc3[nH]2)cc1 (stereo unspecified)
inactive: Potency [1] | Potency [3] | Potency [10] | Potency [8] | Potency [5] | Potency [9] | Potency [6]
active: Potency [4] 9.52 µM

CC1OC(=O)C(C)OC1=O (stereo unspecified)
inactive: Potency [1] | Potency [3] | Potency [10] | Potency [4] | Potency [7] | Potency [8] | Potency [5] | Potency [9]

CC[N+]1(CC)CCC(=C(c2ccccc2)c2ccccc2)C1C (stereo unspecified)
inactive: Potency [1] | Potency [3] | Potency [10] | Potency [7] | Potency [8] | Potency [5] | Potency [9] | Potency [6]

O=C1CCCCCCCCCCCC(=O)OCCO1
inactive: Potency [1] | Potency [3] | Potency [10] | Potency [4] | Potency [7] | Potency [8] | Potency [5] | Potency [9] | Potency [6]

OC[C@H]1O[C@@H](OCCc2ccc(O)cc2)[C@H](O)[C@@H](O)[C@@H]1O
inactive: Potency [1] | Potency [3] | Potency [10] | Potency [4] | Potency [7] | Potency [8] | Potency [5] | Potency [9] | Potency [6]

Brc1c2ccccc2c(Br)c2ccccc12
inactive: cytotoxicity [1] 5.32% [at 6.97 µM] | cytotoxicity increase [2] 2.42% [at 6.97 µM] | activity change, negative = cytotoxic [10] -0.25% [at 6.97 µM] | activity change, negative = cytotoxicity [4] 1.98% [at 6.97 µM] | activity change, negative = cytotoxicity [7] -3.92% [at 6.97 µM] | activity change [8] -0.0109% [at 6.97 µM, active compounds read high] | activity change, negative = cytotoxicity [5] 2.26% [at 6.97 µM] | cytotoxicity increase [9] 2.74% [at 6.97 µM] | activity change, negative = cytotoxicity [6] 3.89% [at 8.39 µM]

CCCCCCCCCCCCCCCCOS(=O)(=O)O
active: Potency [3] 23.9 µM
inactive: Potency [1] | Potency [10] | Potency [4] | Potency [7] | Potency [5] | Potency [6]

O=S(=O)(Oc1ccc(Cl)cc1)c1ccccc1
inactive: Potency [1] | Potency [2] | Potency [3] | Potency [8] | Potency [5] | Potency [9] | Potency [6]

O=C(O)c1nc(Cl)c(Cl)c(Cl)c1Cl
inactive: Potency [1] | Potency [3] | Potency [10] | Potency [7] | Potency [8] | Potency [5] | Potency [9] | Potency [6]

Nc1ccc(S(=O)(=O)Nc2ccccc2)cc1
inactive: Potency [1] | Potency [3] | Potency [10] | Potency [4] | Potency [7] | Potency [5] | Potency [9] | Potency [6]

CCN(CC)CCNc1ccc(CNC=O)c2sc3ccc(OC)cc3c(=O)c12
active: Potency [10] 21.9 µM | Potency [4] 19.5 µM | Potency [7] 34.7 µM | Potency [6] 4.33 µM
inactive: Potency [1] | Potency [3] | Potency [8] | Potency [9]
